Reference: PubChem BioAssay AID2783 (National Center for Advancing Translational Sciences (NCATS), 2010)
Inconclusive results are not listed. Activity calls are given as the source filed them. Calls come from the whole dose curve; as a rule, active = well fitted inhibition curve with a large enough effect in the polarisation, with a control signal flat (not every such curve was filed as active); inconclusive = small, poorly fitted or top-dose-only effect, or effect the other way, or a change in a side signal; inactive = no such curve, though single readings can be large or run the other way; the % refers to the polarisation. Where a SMILES comes first, the peptide text is derived from it. Bridges are numbered along the chain shown (N, C = ends). [ ]: non-standard residue; d: D form. The star is where a group is joined. ξ: configuration not given here. Octanoyl(6-Me) = CCC(C)CCCCC(=O)*; ξThr(3R) = C[C@@H](O)C(N)C(=O)O; dDab = NCC[C@@H](N)C(=O)O; Dab = NCC[CH](N)C(=O)O

Each compound was assayed against Histone-lysine N-methyltransferase 2A (Homo sapiens) (UniProt Q03164) (assay: Confirmation of Inhibitors Targeting the Menin-MLL Interaction in MLL Related Leukemias: Competition With Fluorescein Labeled MLL-derived Peptide). Details: Fluorescence polarization, fluorescein-MLL peptide displacement from menin.
Potency is the fitted concentration of half-maximal effect.

Sequence of Histone-lysine N-methyltransferase 2A (Homo sapiens) (Q03164 whole entry, looked up): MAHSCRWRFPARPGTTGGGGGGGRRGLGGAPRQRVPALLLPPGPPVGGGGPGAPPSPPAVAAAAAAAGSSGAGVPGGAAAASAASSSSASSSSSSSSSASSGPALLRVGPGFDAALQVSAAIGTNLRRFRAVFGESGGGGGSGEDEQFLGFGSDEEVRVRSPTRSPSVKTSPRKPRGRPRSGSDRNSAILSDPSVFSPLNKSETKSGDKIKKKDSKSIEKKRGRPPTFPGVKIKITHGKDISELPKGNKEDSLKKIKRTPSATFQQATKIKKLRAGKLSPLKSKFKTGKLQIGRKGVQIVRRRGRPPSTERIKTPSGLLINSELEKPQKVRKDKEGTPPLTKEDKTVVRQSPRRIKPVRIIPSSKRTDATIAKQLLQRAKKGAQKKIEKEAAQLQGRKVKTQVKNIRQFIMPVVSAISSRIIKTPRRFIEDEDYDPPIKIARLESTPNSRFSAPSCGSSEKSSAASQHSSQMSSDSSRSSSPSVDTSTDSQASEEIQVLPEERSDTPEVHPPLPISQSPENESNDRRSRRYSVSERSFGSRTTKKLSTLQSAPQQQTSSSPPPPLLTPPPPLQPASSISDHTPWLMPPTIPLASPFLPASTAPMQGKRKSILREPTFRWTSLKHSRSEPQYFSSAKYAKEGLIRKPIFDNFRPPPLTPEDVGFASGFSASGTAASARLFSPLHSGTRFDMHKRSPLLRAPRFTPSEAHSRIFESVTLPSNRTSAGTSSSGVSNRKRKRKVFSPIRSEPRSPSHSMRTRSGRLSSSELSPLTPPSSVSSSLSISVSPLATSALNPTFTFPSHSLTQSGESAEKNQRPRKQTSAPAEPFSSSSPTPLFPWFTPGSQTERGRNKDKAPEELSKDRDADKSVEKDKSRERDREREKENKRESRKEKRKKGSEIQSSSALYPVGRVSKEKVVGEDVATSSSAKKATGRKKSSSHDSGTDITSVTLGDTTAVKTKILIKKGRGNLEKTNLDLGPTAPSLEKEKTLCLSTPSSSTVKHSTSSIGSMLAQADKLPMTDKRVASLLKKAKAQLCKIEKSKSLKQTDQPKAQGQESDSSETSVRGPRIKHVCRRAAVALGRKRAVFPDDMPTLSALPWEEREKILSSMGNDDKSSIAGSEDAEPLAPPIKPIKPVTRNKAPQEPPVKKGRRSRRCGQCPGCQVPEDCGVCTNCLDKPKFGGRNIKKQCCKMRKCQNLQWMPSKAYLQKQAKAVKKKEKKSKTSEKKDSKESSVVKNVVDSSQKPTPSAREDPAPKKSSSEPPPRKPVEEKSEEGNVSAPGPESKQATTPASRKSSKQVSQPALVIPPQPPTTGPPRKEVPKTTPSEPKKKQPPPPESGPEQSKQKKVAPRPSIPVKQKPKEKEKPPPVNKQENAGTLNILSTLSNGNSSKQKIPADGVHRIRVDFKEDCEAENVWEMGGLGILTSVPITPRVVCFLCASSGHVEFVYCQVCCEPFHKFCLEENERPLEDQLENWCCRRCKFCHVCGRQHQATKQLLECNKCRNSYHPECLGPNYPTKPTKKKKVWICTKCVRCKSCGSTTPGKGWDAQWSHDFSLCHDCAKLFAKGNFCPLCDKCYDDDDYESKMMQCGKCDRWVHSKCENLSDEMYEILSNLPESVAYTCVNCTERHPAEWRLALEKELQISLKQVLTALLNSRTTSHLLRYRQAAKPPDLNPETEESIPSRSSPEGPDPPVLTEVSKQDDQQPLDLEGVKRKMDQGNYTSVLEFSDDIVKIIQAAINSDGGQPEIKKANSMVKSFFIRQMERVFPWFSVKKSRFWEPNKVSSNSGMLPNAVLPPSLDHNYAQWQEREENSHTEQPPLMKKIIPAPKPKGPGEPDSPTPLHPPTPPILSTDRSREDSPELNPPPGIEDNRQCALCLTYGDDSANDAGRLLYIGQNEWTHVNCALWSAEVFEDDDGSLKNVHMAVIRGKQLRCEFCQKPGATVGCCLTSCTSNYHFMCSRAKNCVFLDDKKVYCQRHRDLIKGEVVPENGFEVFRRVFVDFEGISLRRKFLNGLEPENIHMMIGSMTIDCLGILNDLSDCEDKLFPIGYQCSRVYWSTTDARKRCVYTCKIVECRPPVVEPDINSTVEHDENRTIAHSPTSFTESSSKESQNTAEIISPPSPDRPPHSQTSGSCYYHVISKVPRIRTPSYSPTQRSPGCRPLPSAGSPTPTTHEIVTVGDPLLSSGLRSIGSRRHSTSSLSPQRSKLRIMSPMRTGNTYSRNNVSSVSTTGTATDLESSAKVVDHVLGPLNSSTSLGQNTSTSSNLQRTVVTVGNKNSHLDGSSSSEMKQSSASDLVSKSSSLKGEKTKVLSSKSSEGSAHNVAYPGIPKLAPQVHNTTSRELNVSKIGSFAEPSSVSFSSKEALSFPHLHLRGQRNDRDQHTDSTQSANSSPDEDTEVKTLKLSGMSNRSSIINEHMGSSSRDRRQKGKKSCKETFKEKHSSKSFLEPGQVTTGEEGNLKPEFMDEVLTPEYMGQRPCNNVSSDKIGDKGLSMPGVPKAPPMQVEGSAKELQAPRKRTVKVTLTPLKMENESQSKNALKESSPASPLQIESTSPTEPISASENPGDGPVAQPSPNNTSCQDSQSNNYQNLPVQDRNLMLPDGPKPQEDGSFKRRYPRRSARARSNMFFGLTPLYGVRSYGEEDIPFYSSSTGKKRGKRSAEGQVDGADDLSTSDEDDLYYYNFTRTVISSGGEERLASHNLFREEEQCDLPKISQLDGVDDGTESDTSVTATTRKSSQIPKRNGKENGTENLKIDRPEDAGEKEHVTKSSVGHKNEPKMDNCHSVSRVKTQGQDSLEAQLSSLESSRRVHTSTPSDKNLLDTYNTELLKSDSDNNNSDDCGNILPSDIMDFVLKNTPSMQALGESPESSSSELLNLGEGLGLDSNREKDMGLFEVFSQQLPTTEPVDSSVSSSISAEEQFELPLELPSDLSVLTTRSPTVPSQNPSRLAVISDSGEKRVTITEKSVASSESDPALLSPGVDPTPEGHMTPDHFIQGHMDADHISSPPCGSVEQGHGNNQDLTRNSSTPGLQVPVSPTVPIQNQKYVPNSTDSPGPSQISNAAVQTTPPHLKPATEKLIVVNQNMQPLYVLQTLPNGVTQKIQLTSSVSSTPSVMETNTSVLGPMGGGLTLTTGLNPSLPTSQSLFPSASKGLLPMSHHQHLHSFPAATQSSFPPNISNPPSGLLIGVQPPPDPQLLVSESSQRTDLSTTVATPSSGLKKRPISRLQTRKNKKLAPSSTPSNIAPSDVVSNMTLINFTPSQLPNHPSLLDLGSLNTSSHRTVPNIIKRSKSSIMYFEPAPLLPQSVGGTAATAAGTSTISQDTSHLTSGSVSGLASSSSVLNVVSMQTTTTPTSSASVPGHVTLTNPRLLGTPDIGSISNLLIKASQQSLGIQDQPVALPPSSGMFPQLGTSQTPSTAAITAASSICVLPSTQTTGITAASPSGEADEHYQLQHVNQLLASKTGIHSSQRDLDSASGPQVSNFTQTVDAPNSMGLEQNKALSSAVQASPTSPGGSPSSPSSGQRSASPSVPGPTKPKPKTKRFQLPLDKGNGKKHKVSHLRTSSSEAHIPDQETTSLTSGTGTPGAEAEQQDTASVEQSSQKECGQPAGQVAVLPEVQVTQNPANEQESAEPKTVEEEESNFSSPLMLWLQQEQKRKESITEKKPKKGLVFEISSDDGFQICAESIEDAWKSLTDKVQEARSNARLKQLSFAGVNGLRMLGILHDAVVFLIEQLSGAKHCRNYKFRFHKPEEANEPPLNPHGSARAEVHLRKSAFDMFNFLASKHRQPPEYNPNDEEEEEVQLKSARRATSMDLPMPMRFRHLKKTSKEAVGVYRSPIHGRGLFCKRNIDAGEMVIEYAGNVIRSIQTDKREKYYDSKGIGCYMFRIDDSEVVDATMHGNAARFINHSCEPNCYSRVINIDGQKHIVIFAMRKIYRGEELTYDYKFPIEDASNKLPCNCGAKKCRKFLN

Potency, active:
CC(=O)NC1C(=O)N(CCN2CCOCC2)c2ccc(C)cc21 (configuration not stated) 79.6 µM
CCCC(c1nnnn1Cc1ccco1)N1CCN(C2CCCC2)CC1 (configuration not stated) 126 µM
CCC(c1nnnn1Cc1ccc(F)cc1)N1CCN(C2CCCCC2)CC1 (configuration not stated) 126 µM
CCC(C)CCCCC(=O)NC(CCN)C(=O)NC(C(=O)NC(CCN)C(=O)NC1CCNC(=O)C(C(C)O)NC(=O)C(CCN)NC(=O)C(CCN)NC(=O)C(CC(C)C)NC(=O)C(Cc2ccccc2)NC(=O)C(CCN)NC1=O)C(C)O (configuration not stated) ({Octanoyl(6-Me)}-[Dab]T[Dab][Dab][Dab]FL[Dab][Dab]T; lactam 4-C; configuration not given here) 10 µM
N=C1c2ccccc2CN1c1ccc(N2CCOCC2)c(S(=O)(=O)Nc2ccc(Cl)cc2)c1 71 µM
Cc1sc2ncnc(NC3CCN(Cc4ccccc4)CC3)c2c1C 63.1 µM
COc1ccccc1NS(=O)(=O)c1cc(N2Cc3ccccc3C2=N)ccc1N1CCOCC1 71 µM
COC(=O)[C@H](C)NC(=O)c1cc2c(cn1)[nH]c1ccccc12 50.2 µM
C[C@H](NC(=O)c1cc2c(cn1)[nH]c1ccccc12)C(=O)O 71 µM
CCc1cc2c(N3CCN(C(=O)c4ccco4)CC3)ncnc2s1 63.1 µM
CC1(C)CN=C(N2CCN(c3ncnc4sc5c(c34)CCCC5)CC2)S1 22.4 µM
c1cc(CN2CCCNCCNCCCNCC2)ccc1CN1CCCNCCNCCCNCC1 31.6 µM
CCCC[n+]1c2ccccc2cc2ccccc21 63.2 µM
NC(=NCCCCCCN=C(N)/N=C(\N)Nc1ccc(Cl)cc1)/N=C(\N)Nc1ccc(Cl)cc1 141 µM
CNC[C@H](CC1CCCCC1)NC[C@H](Cc1ccccc1)NCCC12CC3CC(CC(C3)C1)C2 79.4 µM
Cc1cc2c(N)cccc2nn1 141 µM
COc1ccc(Cn2nnnc2C(c2ccc3ncccc3c2)N2CCN(C3CCCCC3)CC2)cc1 (configuration not stated) 200 µM
O=C(C[N+]12CC[N+](CC(=O)c3ccc(F)cc3)(CC1)CC2)c1ccc(F)cc1 79.4 µM
CCC[n+]1c2ccccc2cc2ccccc21 63.2 µM
CCOc1cc(CNCCc2ccc(S(N)(=O)=O)cc2)ccc1OCc1ccccc1 126 µM
NC(=O)[C@@H]1CCCNc2c(I)cc([N+](=O)[O-])cc2C(=O)N[C@@H](CCCN=C(N)N)C(=O)N[C@@H](CCCN=C(N)N)C(=O)N1 251 µM
CCC(C)CCCCC(=O)N[C@@H](CCN)C(=O)N[C@H](C(=O)N[C@@H](CCN)C(=O)N[C@H]1CCNC(=O)C([C@@H](C)O)NC(=O)[C@@H](CCN)NC(=O)[C@H](CCN)NC(=O)[C@H](CC(C)C)NC(=O)[C@@H](CC(C)C)NC(=O)[C@H](CCN)NC1=O)[C@@H](C)O (stereo partly drawn) ({Octanoyl(6-Me)}-[Dab]T[Dab][Dab][Dab][dL]L[Dab][dDab][ξThr(3R)]; lactam 4-C) 12.6 µM
